Each compound was assayed against Shiga toxin 2 (Escherichia coli O157:H7) (UniProt P09385+P09386) (assay: E. coli 0.157:H7 Shiga Toxin SOP - stx2 screening assay). Details: 30 µM.
Format: functional
Parameters: scale not given: direction of the effect not stated beside the values

Compound	Percent Effect
CCOc1cccc(CNC(=O)NCC(O)c2cccc(F)c2)c1 (stereo not given)	16.2%
COCCN1CCN(C(=O)c2cc(C(C)C)on2)[C@H]2CS(=O)(=O)C[C@H]21	-5.69%
COc1cc2nc3n(c(=O)c2cc1OC)CCN(C(C)=O)CC3	17%
CCN1CCC(NC(=O)CN2CCCC2Cn2nc(C)cc2C)CC1 (stereo not given)	17.1%
O=C(NCc1ccccn1)N(Cc1ccc(F)cc1F)C1CC1	10.3%
Cc1nc(CN2CCOC(CNc3cccnn3)C2)oc1C (stereo not given)	0.662%
Cc1cc(CN2CCc3nn(C)c(=O)cc3C2)on1	0.17%
Cc1ccc2c(c1)CN(C(=O)C1CCCCC1)C(CN(C)C)CO2 (stereo not given)	2.56%
Cc1cc2c(cc1C(=O)N1CC[C@H](CO)[C@@H](O)C1)OCCO2	8.21%
CCS(=O)(=O)N1C[C@H]2CCC[C@@]2(COc2ccccn2)C1	2.64%
Cc1ccc(-n2nnc(CC(=O)N3CCOCC3)c2C)cc1	-28%
O=C(c1cnc(-c2ccco2)s1)N1CCCC1Cn1cccn1 (stereo not given)	-4.37%
CC1=N[C@@]2(CC[C@@H]3CN(S(=O)(=O)CC(C)C)C[C@@H]32)C(=O)N1CC(C)C	9.05%
Cc1csc(N2CCCN(C(=O)C(C(C)C)n3cncn3)CC2)n1 (stereo not given)	15.4%
c1ncn(CC2CCCCN2Cc2csc(C3CCCC3)n2)n1 (stereo not given)	-35.6%
CCNC(c1ccc(OC)cc1)c1cccnc1 (stereo not given)	1.33%
CC(C)(C#N)C(=O)N1CCCC(c2cc(C(F)(F)F)[nH]n2)C1 (stereo not given)	-11.7%
Cc1noc([C@H]2COC[C@H]3CN(C(=O)Cc4ccc(F)cc4)C[C@H]32)n1	23.4%
O=C(CCc1ccccc1)N1CCC(N2CCNC2=O)CC1	26%
CCOCCN1CCN(Cc2cccc(C(=O)N(C)C)c2)CC1	-26.9%

Compound	Percent Effect
CN(Cc1cn2ccccc2c1C#N)C1CCCN(c2cccnn2)C1 (stereo not given)	-75.3%
COCCN1CCCC(O)(CN2CCN(c3ncccc3C)CC2)C1=O (stereo not given)	-7.55%
CCc1cc(C(=O)N2CCC(Nc3ccc(C)nn3)CC2)sc1C	-27.9%
O=C(N[C@@H]1CN(Cc2ccccc2)C[C@@H]2CCCO[C@@H]21)C1CC1	-19.6%
Cc1ccc(CC(=O)N(C)CC2(O)CCN(c3ccccn3)C2)s1 (stereo not given)	-0.365%
Cc1nc(CNC(=O)NCC(O)c2ccc(F)c(F)c2)cs1 (stereo not given)	4.89%
O=C1CCC(C(=O)NCc2nn(-c3ccccc3)c3c2CCC3)CN1 (stereo not given)	-54.3%
O=C(NCCCN1CCCCC1)c1ccc(-n2ccc3ccccc32)s1	-90%
Nc1nccc(NCc2cc3n(n2)CCCN(C(=O)C2CCC2)C3)n1	1.54%
CC(NC(=O)NCCn1ccnc1)c1ccc2c(c1)NC(=O)CO2 (stereo not given)	5.67%
CNc1cc(CCNC(=O)c2cccnc2)nc(-c2ccncc2)n1	2.08%
Cc1noc(CN(Cc2ccc3c(c2)OCO3)Cc2ccc(C)o2)n1	29%
Cc1nc(COC[C@@H]2CC[C@H]3[C@H](CCN3c3ncccn3)O2)cs1	-14.4%
CC(C)(C)c1nnc(CN2CCCC(c3cc(C(N)=O)[nH]n3)C2)o1 (stereo not given)	19.9%
CC(=O)Nc1nc(C2CCN(CC(N)=O)CC2)cs1	-8.65%
COCCc1noc(CN2CCOC(Cn3nc(C)cc3C)C2)n1 (stereo not given)	-7.72%
Cc1cccnc1C(=O)N1CCCCC1c1[nH]ncc1S(C)(=O)=O (stereo not given)	6.84%
COc1ccccc1OCCN1CCCC(c2cc(C(N)=O)[nH]n2)C1 (stereo not given)	5.34%
CC(=O)N1CCCC1c1nccc(C)n1 (stereo not given)	0.898%
Cc1noc2ncc(C(=O)N3CCCC3c3ccncc3)cc12 (stereo not given)	-37.9%
